Screens as filed in PubChem.
FAS TE block: FAS thioesterase (human) inhibition | P49327 | recombinant FAS-TE, OMFH fluorogenic substrate, fluorescence endpoint | inhibition, % at 15 µM | actives 0.67% (n = 360,000) | AID 602261;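 active = compounds whose normalised, plate-corrected inhibition of enzyme fluorescence in the single-dose primary screen is 50% or more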;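 also: 0% = DMSO with enzyme and 100% = substrate without enzyme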
ADAM17 inh: inhibits human ADAM17 | recombinant ADAM17, EDANS/DABCYL FRET peptide cleavage | actives 0.83% (n = 370,000) | inhibition, % at 6.95 µM | P78536;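 active = inhibition above the mean of compounds lying between control limits plus 3 SD, set per campaign, cut at about 8.5% in these data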;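 also: 0% = DMSO-only wells as the low control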
Target sequence (P78536 215-824 limits assumed): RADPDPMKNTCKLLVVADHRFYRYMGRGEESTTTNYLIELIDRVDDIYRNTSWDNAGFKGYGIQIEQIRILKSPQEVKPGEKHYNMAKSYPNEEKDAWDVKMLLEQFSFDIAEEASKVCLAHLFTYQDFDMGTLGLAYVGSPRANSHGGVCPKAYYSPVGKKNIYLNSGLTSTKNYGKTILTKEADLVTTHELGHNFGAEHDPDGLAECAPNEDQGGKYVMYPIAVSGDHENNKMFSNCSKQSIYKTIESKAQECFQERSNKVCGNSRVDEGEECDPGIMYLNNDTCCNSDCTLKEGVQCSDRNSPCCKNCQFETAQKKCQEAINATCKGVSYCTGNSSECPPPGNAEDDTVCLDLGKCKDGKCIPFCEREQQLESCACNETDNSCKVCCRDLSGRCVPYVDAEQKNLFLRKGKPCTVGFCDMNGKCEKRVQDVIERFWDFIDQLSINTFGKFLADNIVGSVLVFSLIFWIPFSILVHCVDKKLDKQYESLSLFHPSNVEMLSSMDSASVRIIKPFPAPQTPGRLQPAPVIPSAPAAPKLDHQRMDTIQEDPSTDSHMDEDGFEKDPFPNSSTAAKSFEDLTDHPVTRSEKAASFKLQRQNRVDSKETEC
GRIN3A LBD mod: modulators (binders) of human NR3A ligand-binding domain | NR3A LBD differential scanning fluorimetry, Tm shift; 0% = protein alone, 100% = glycine-bound protein | Tm shift relative to glycine control, % at 25 µM | actives 2.5% (n = 340,000) | AID 1259313;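 active = melting temperature shift of at least 10% of the positive control shift, at one fixed dose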
ADAM10 inh: ADAM10 inhibition, QFRET primary screen | O14672 | recombinant ADAM10, EDANS/DABCYL FRET peptide cleavage, 3 h | inhibition, % at 7 µM | actives 0.62% (n = 370,000) | AID 720582;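 active = inhibition above a per-campaign cutoff equal to the mean of compounds falling between control-based bounds plus 3 SD, cut at about 20% in these data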;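 also: 0% = DMSO wells while the 100% control is not disclosed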
aDG glyco up: increases alpha dystroglycan glycosylation | Pro5-aDG cells, alpha-DG glycosylation AlphaScreen (IIH6); 0% Pro5, 100% B10-LARGE cell signal | activation, % at 10 µM | actives 0.22% (n = 360,000) | AID 624168;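 active = activation of at least 8% versus controls, or a plate z-score of at least 8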;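 also: Pro5 are CHO cells carrying HIG-tagged alpha-DG that lacks glycosylation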
The depositor's hits bear a star. The list is not random: actives were taken first. Their share in the collection is about 4%.

`CC(=O)c1ccc(NC(=O)CSc2nnc(NC(=O)C3CC3)s2)cc1` gave FAS TE block -4.2, ADAM17 inh -0.7, GRIN3A LBD mod 24.9*, ADAM10 inh -9.7 and aDG glyco up -0.2.
`C=CC[C@@H](CC(=O)N(CCO)Cc1ccccc1)C(=O)NC[C@@H](OC(=O)[C@@H](CC=C)Cc1ccc(F)cc1)c1ccccc1` gave FAS TE block 14.7, ADAM17 inh 10.0*, GRIN3A LBD mod -0.6, ADAM10 inh 19.6 and aDG glyco up 0.4.
`O=C(/C=C/Nc1cccc(O)c1)c1ccccc1` gave FAS TE block -8.5, ADAM17 inh -1.5, GRIN3A LBD mod 3.6, ADAM10 inh 4.1 and aDG glyco up 0.2.
`Cc1c(NC(=S)NC(=O)C(C)(C)C)cccc1[N+](=O)[O-]` gave FAS TE block -2.1, ADAM17 inh 1.5, GRIN3A LBD mod 0.9, ADAM10 inh 0.0 and aDG glyco up 0.1.
For CCOC1CCc2c(C)nc(N)nc2S1 (configuration not stated) the results were FAS TE block -8.6, ADAM17 inh 0.1, GRIN3A LBD mod 2.0, ADAM10 inh 0.8 and aDG glyco up 0.2.
Screening O=[N+]([O-])c1ccc(CS(=O)(=O)c2ccc(Cl)cc2)cc1 returned FAS TE block 7.7, ADAM17 inh -4.9, GRIN3A LBD mod 1.2, ADAM10 inh -1.8 and aDG glyco up -0.2.
For COC1C(OC(=O)/C=C/C=C/C=C/C=C/C(=O)O)CCC2(CO2)C1C1(C)OC1CC=C(C)C (configuration not stated) (tested in a mixture with another compound) the results were FAS TE block -4.8, ADAM17 inh 2.1, GRIN3A LBD mod -2.3, ADAM10 inh 5.7 and aDG glyco up 0.0.
Screening COC(=O)Cc1[nH]c(=S)[nH]c1C(=O)OC returned FAS TE block -2.3, ADAM17 inh -1.4, GRIN3A LBD mod -1.4, ADAM10 inh 4.0 and aDG glyco up 0.0.
`COc1ccc(-c2c(C(F)(F)F)[nH]n3c(=O)cc(-c4ccccc4)nc23)cc1` gave FAS TE block 21.2, ADAM17 inh -42.0, GRIN3A LBD mod -2.1, ADAM10 inh -60.0 and aDG glyco up 0.0.
`CCOc1cccc(-c2c(C(=O)N/N=C/c3cccnc3)nnn2-c2nonc2N)c1` gave FAS TE block -2.2, ADAM17 inh 2.4, GRIN3A LBD mod -1.6, ADAM10 inh -3.0 and aDG glyco up -0.2.
Screening Cc1c(Cc2ccccc2)c(=O)oc2cc(O)ccc12 returned FAS TE block 8.4, ADAM17 inh inactive, GRIN3A LBD mod -4.6, ADAM10 inh inactive and aDG glyco up 0.0.
For Clc1ccc(Cn2ccc3ccccc32)cn1 the results were FAS TE block 6.7, ADAM17 inh -1.3, GRIN3A LBD mod 1.9, ADAM10 inh -0.6 and aDG glyco up -0.1.
Screening O=C(CN1C(=O)NC2(CCc3ccccc32)C1=O)Nc1ccccc1OC(F)F (configuration not stated) returned FAS TE block -1.2, ADAM17 inh -2.2, GRIN3A LBD mod 1.1, ADAM10 inh -4.7 and aDG glyco up 0.1.
`COc1ccc(NC(=O)c2ccco2)cc1NC(=O)c1ccccc1F` gave FAS TE block 0.9, ADAM17 inh -0.8, GRIN3A LBD mod -0.9, ADAM10 inh 5.3 and aDG glyco up 0.1.
COc1cc(NC(=O)c2cccc(C)c2)ccc1NC(=O)c1cc2ccccc2o1 was read as FAS TE block -3.2, ADAM17 inh -2.9, GRIN3A LBD mod 33.4*, ADAM10 inh -15.2 and aDG glyco up -0.1.
Screening COC(=O)/C(=C/c1c[nH]c2ccccc12)[N+](=O)[O-] returned FAS TE block -5.0, ADAM17 inh -0.4, GRIN3A LBD mod 15.7*, ADAM10 inh -0.4 and aDG glyco up 0.1.
For O=C1c2ccccc2C(=O)c2cc(N3CCCCC3)ccc21 the results were FAS TE block 15.3, ADAM17 inh -0.6, GRIN3A LBD mod 38.3*, ADAM10 inh -6.0 and aDG glyco up -0.2.
For CC(C)(C)N1C(=O)[C@H]2[C@@H](c3ccc(Br)cc3)N3C(=O)N(c4cccc(Br)c4)C(=O)[C@@]3(Cc3ccccc3)[C@H]2C1=O the results were FAS TE block 85.7*, GRIN3A LBD mod 10.1* and aDG glyco up 0.6.
`COc1ccc(NC(=O)COC(=O)CCCc2c[nH]c3ccccc23)cc1` gave FAS TE block 0.4, ADAM17 inh 1.8, GRIN3A LBD mod 21.2*, ADAM10 inh 1.7 and aDG glyco up -0.1.
CCCCNC(=O)c1onc(CSc2ccc(OC)cc2)c1C(=O)O was read as FAS TE block -3.3, ADAM17 inh -2.9, GRIN3A LBD mod 11.5*, ADAM10 inh 2.8 and aDG glyco up 0.2.
